The values below come from PubChem BioAssay.

Assay [1] relates to Wnt5a (protein binding on small-molecule microarray). Nature of the assay: small molecules binding Wnt5a protein – biophysical, small-molecule microarray, 635/667 nm fluorescence, primary screen (AID 1142).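 Note: fluorescence read at 667 nm with signal to noise per printed feature.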 As to conditions: 635 nm fluorescence, higher = more signal.
Assay [2] can be described thus: ATP-based viability of Huh7 replicon cells – cell-based, CellTiter-Glo luminescence, basal, 48 h, cytotoxicity control for HCV replication inhibitor project, primary screen (AID 1143).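 Note: Huh7 hepatoma cells carrying a hepatitis C replication reporter with no stimulus; test concentration not given here.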 The settings on record: higher = more signal, called active from +8 up or from −8 down. A general note: Replicon systems follow genome replication, usually without infectious particles.

A short description of assay [3]: Pseudomonas biofilm growth suppression – PAO1 strain, BacTiter-Glo luminescence, LB-PBS, primary screen (AID 1144). The settings on record: P. aeruginosa PAO1 biofilm, 12 h, higher = more signal.
A short description of assay [4]: basal CRE-LacZ reporter activity in PC12 – cell-based, unstimulated, primary screen (AID 1145). As to conditions: no forskolin, luminescence, 4.5 h, higher = more signal, called active from +8 up or from −8 down.
Assay [5] is described as follows: forskolin-driven CRE-LacZ activity in PC12 – cell-based, CRE-LacZ reporter, forskolin-stimulated, primary screen (AID 1146).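 Note: PC12 cells with 6xCRE LacZ reporter stimulated by forskolin 10 µM; beta-galactosidase reporter signal reflecting CREB driven transcription.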 The settings on record: luminescence, 4.5 h, higher = more signal, called active from +8 up or from −8 down.
Assay [6] addresses Streptavidin (Streptomyces avidinii) (UniProt P22629). The assay can be described thus: compounds binding control protein streptavidin – biophysical, small-molecule microarray, 635/667 nm fluorescence, artefact control for SMM compound annotation, primary screen (AID 1147).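 Note: signal reflects streptavidin binding to arrayed compounds as a control protein.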 The settings on record: higher = more signal.
Assay [7] is described as follows: probe aInhba binding on compound microarray – biochemical, small-molecule microarray, 635/667 nm fluorescence, primary screen (AID 1148).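 Note: score merges 667nm spot fluorescence with signal-to-noise for antibody binding to printed compounds.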 The settings on record: higher = more signal.
Assay [8] addresses Torsin-1A (Homo sapiens) (UniProt O14656). The assay can be described thus: TOR1A wild-type binding on microarray – cell lysate, small-molecule microarray, lysate, 635/667 nm, primary screen (AID 1149). As to conditions: COS7 hTOR1A-WT lysate, 635 nm fluorescence, higher = more signal.
The target is the same in assay [9]. The assay can be described thus: torsin A mutant lysate binding on microarrays – cell lysate, small-molecule microarray, COS7 lysate, 635/667 nm fluorescence, primary screen (AID 1150).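 Note: score pools 667 nm emission and signal to noise measuring lysate protein binding.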 As to conditions: COS7 hTOR1A mutant lysate, 635 nm fluorescence, higher = more signal.
Assay [10] has as its system Sonic hedgehog protein (Shh). The assay can be described thus: Sonic hedgehog microarray binding compounds – biochemical, small-molecule microarray, 635/667 nm fluorescence, primary screen (AID 1151).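 Note: Shh protein binding to compounds spotted on small-molecule microarray slides; score combines spot fluorescence intensity with signal-to-noise across triplicate slides.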 As to conditions: 635 nm fluorescence, higher = more signal.
A short description of assay [11]: optical density shifts of acrAB sulA E. coli – strain DRC41, OD650, 48 h, E. coli filamentation inducer project, primary screen (AID 1152).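 Note: E. coli MC1000 strain DRC41 lacking acrAB efflux pump and sulA.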 As to conditions: higher = more signal, called active from +8 up or from −8 down.
Assay [12] can be described thus: probe aLefty1 binding on compound microarray – biochemical, small-molecule microarray, 635/667 nm fluorescence, primary screen (AID 1153).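 Note: score merges spot fluorescence with signal-to-noise ratio from the scanned slide images.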 As to conditions: higher = more signal.
Assay [13] can be described thus: plasmodial surface anion channel blockers, osmotic lysis – cell-based, P. falciparum Indochina, OD700, 1 h, primary screen (AID 1154). As to conditions: P. falciparum Indochina infected RBC osmotic lysis, higher = more signal, called active from +8 up or from −8 down.
The nature of assay [14]: plasmodial surface anion channel blockers, osmotic lysis – cell-based, P. falciparum Indochina, OD700, 2 h, primary screen (AID 1155).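 Note: lysis reports solute entry through the parasite surface anion channel PSAC.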 As to conditions: P. falciparum Indochina infected erythrocytes, higher = more signal, called active from +8 up or from −8 down.
The nature of assay [15]: changes in parasitized red cell lysis, either direction – P. falciparum Indochina, OD700, 3 h, PSAC antagonist project, primary screen (AID 1156). As to conditions: P. falciparum-infected erythrocytes, osmotic lysis, higher = more signal, called active from +8 up or from −8 down.
Assay [16] in a line: plasmodial surface anion channel blockers, osmotic lysis – cell-based, P. falciparum Indochina, OD700, 18 h, primary screen (AID 1157). The settings on record: P. falciparum Indochina infected erythrocytes, osmotic lysis OD700, 18 h; higher = more signal, called active from +8 up or from −8 down.
Assay [17] can be described thus: S6 kinase pathway phospho-S6 level changes – cell-based, A549, cytoblot, luminescence, serum-stimulated, primary screen (AID 1158).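 Note: serum-stimulated A549 lung adenocarcinoma cells; signal is phosphorylated S6 detected by cytoblot immunostaining with HRP secondary.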 The settings on record: 5 h, higher = more signal.
The target of assay [18] is NADPH oxidase 2 (Homo sapiens) (UniProt P04839). The assay can be described thus: compounds shifting NOX2 Amplex Red fluorescence – cell-based, HEK293-NOX2, PMA-stimulated, NOX inhibitor project, primary screen (AID 1159). Note: test concentration not given here. As to conditions: 45 min, higher = more signal, called active from +8 up or from −8 down.
NADPH oxidase 2 (Homo sapiens), sequence (P04839 whole entry, looked up): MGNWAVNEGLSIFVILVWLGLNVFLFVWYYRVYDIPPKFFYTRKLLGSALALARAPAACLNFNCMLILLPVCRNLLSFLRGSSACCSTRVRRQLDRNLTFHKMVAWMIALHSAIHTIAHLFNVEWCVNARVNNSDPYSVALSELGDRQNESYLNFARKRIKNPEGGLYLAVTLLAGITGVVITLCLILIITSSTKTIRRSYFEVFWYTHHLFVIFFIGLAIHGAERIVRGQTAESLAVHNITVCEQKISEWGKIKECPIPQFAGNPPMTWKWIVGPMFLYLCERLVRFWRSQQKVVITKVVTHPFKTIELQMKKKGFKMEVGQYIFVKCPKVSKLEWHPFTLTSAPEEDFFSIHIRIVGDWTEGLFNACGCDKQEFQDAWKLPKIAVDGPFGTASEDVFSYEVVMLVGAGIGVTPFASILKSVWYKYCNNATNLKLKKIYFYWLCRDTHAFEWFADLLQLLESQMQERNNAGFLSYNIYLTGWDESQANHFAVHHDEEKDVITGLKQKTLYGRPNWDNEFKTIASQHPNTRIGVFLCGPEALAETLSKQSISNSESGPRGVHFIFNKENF
Assay [19] addresses NADPH oxidase 4 (Homo sapiens) (UniProt Q9NPH5). The assay can be described thus: compounds shifting NOX4 Amplex Red fluorescence – cell-based, HEK293-NOX4, tetracycline-induced, NOX inhibitor project, primary screen (AID 1160). As to conditions: HEK293-NOX4, Amplex Red H2O2 fluorescence, 45 min; higher = more signal, called active from +8 up or from −8 down.
For assay [20], the target named is NADPH oxidase 5 (Homo sapiens) (UniProt Q96PH1). The assay can be described thus: compounds shifting NOX5 Amplex Red fluorescence – cell-based, HEK293-NOX5, NOX inhibitor project, primary screen (AID 1161). As to conditions: HEK293-NOX5, ionomycin, 45 min, higher = more signal.
NADPH oxidase 5 (Homo sapiens), sequence (Q96PH1 whole entry, looked up): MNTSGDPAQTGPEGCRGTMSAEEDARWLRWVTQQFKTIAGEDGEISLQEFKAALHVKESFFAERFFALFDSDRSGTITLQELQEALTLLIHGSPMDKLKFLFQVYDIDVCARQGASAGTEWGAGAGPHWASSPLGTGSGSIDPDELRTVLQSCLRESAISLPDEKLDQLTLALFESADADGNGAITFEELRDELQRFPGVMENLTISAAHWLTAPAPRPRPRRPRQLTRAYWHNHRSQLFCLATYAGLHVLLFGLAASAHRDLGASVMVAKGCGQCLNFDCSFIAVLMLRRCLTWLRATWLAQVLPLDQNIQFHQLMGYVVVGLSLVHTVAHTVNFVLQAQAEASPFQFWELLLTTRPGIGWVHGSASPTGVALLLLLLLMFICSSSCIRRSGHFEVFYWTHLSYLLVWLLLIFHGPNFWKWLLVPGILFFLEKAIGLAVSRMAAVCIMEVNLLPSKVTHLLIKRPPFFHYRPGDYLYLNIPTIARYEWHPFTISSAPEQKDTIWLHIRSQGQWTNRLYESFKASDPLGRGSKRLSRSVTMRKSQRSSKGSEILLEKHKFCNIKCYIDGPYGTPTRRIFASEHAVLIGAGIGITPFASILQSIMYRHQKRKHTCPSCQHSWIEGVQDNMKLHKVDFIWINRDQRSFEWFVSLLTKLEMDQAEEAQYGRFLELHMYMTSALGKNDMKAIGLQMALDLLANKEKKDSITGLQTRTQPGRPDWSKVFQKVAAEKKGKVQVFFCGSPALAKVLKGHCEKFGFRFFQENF

Calls of active or inactive are those of the source. Unless noted, the rule behind the calls is not given here.

Torsin-1A (Homo sapiens), sequence (O14656 whole entry, looked up): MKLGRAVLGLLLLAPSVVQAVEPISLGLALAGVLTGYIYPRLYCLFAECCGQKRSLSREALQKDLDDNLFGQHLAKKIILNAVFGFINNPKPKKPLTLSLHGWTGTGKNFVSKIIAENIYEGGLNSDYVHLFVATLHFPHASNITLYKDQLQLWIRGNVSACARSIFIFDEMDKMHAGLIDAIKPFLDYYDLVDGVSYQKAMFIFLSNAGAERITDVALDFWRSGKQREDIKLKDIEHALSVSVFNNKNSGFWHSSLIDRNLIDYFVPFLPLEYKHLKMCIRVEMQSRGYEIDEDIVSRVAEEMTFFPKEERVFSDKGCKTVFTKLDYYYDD
NADPH oxidase 4 (Homo sapiens), sequence (Q9NPH5 whole entry, looked up): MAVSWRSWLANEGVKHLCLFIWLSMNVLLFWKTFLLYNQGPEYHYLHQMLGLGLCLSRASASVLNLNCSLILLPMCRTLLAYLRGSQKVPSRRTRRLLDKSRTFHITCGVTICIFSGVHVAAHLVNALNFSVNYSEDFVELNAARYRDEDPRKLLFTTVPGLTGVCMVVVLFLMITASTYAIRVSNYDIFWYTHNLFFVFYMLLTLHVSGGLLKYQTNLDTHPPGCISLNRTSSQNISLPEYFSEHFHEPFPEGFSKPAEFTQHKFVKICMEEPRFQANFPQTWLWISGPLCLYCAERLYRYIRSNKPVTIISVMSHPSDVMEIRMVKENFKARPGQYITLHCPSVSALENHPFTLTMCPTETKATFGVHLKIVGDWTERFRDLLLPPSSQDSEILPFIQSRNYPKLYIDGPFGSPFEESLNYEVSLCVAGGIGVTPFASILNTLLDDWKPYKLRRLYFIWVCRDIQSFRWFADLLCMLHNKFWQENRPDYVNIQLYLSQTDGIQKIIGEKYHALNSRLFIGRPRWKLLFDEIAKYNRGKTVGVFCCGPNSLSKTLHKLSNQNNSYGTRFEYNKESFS
Streptavidin (Streptomyces avidinii), sequence (P22629 whole entry, looked up): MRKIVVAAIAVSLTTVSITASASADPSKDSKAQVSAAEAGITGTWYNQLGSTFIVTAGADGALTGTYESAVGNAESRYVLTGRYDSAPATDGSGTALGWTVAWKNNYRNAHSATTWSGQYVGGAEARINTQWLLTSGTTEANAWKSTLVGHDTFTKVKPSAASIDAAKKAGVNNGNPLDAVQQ

With `[N-]=[N+]=NCc1ccccc1C[C@@]1(C(=O)O)N=C(c2ccc(OCCCO)cc2)O[C@@H]1c1ccccc1CN=[N+]=[N-]`, the composite z-score in assay [1] was 0.561; in assay [6], 0.465; in assay [7], 0.353; in assay [8], 1.28; in [9], 0.171; in [10] it was 0.447. In [12], this compound displayed a composite z-score of 0.313. For the same compound, the z-score in assay [2] was -1.96 (inactive); in [3], -0.595 (inactive); in assay [4], -0.996 (inactive); in assay [5], -1.4 (inactive); in assay [11], 0.583 (inactive); in assay [13], 22.1 (active). For the same compound, the z-score in assay [14] is 4.92 (inactive); in assay [15] it was -0.995 (inactive); in assay [16], -0.336 (inactive); in assay [17], 1.03; in assay [18] it was 0.887 (inactive); in assay [19] it was 1.54 (inactive). For the same compound, in assay [20], the z-score came out at 2.03.

For `CC(C)(C)N1CC=CC23O[C@@H]4/C=C\CCCOC(=O)C4[C@H]2C(=O)N(CCCCCCO)[C@@H]3C1=O` (stereo not given in full), the composite z-score in [1] was -0.731; in [6], -1; in [7] it was -0.0719; in [8], 0.467; in assay [9], 0.488; in assay [10], -0.22. In assay [12], this compound registered a composite z-score of 0.0903. Moreover, the z-score in assay [2] was -0.0711 (inactive); in assay [3], -1.95 (inactive); in [4], -0.224 (inactive); in [5] it was -0.739 (inactive); in assay [11] it was 1.88 (inactive); in assay [13] it was 1.64 (inactive). Besides, the z-score is -0.353 (inactive) in assay [14]; 0.703 (inactive) in [15]; -0.331 (inactive) in assay [16]; 1.97 in [17]; 0.834 (inactive) in assay [18]; -0.0239 (inactive) in assay [19]. Also, the z-score in [20] came out at 2.04.

For `COc1ccc(C(O)C2C=CC3C(=O)N(C)C(=O)C3N2Nc2ccc([N+](=O)[O-])cc2[N+](=O)[O-])cc1OCc1ccccc1` (stereo not given), the composite z-score in assay [1] is 0.477; in assay [6] it was 0.171; in assay [7], 0.566; in assay [8] it was 0.255; in [9] it was 0.387; in assay [10] it was -0.105. The composite z-score in [12] is 0.703. Besides, the z-score in [2] is 0.351 (inactive); in assay [3] it was 0.967 (inactive); in assay [4], 0.243 (inactive); in [5], 0.706 (inactive); in assay [11], -1.07 (inactive); in assay [13], -0.686 (inactive). For the same compound, the z-score was 0.958 (inactive) in [14]; 0.0971 (inactive) in assay [15]; 0.975 (inactive) in [16]; -1.21 in assay [17]; 0.0939 (inactive) in [18]; 0.703 (inactive) in [19]. In addition, the z-score in [20] worked out at 2.34.

With `CC(C)C[C@H]1NC(=O)[C@H](Cc2ccccc2)NC(=O)[C@@]23C(=O)N[C@@H](Cc4ccccc4)C2[C@H](C)[C@@]2(C)O[C@H]2C3/C=C/C/C=C\CNC1=O` (stereo not given in full), the composite z-score was 0.116 in [1]; 0.494 in assay [6]; -0.0552 in [7]; 0.471 in assay [8]; 0.855 in assay [9]; 0.889 in [10]. The compound further displayed a composite z-score in [12] of -0.145. The z-score was -1.29 (inactive) in assay [2]; 0.338 (inactive) in assay [3]; 0.67 (inactive) in [4]; 0.105 (inactive) in assay [5]; -1 (inactive) in [11]; 0.133 (inactive) in assay [13]. Moreover, the z-score in assay [14] is -0.209 (inactive); in [15], 0.0708 (inactive); in [16], -0.308 (inactive); in [17], -0.129; in [18], 1.05 (inactive); in assay [19], 0.819 (inactive). Moreover, in assay [20], the z-score is -1.37.
